Compound activity (PubChem BioAssay)
The list is not random: actives were taken first. Their share in the collection is about 10%.
HPGD inh = qHTS Assay for Inhibitors of HPGD (15-Hydroxyprostaglandin Dehydrogenase); purified HPGD, NADH fluorescence kinetic, PGE2 substrate; Potency, µM, for the others: at the highest dose activity change, negative = inhibition, actives largely listed as inhibitors; 150,000 compounds, 4.3% hits; also: potency is read from the fitted curve at half-maximal effect
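20 nM HPGD preincubated 15 min at room temperature with compound in 50 mM Tris-HCl pH 8, 0.01% Tween 20. Started with 1 mM NAD+ and 30 uM prostaglandin E2; NADH fluorescence (360/450 nm) read 5 times over 30-s intervals, last minus first.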
ALOX12 inhib = qHTS Assay for Inhibitors of 12-hLO (12-human lipoxygenase). purified 12-hLO, xylenol orange hydroperoxide absorbance. AID 1452, 2008. Potency, µM (titrated, usually from 57.1 µM), for the others: at the top dose activity change, negative = inhibition, most hits filed as inhibitors. 150,000 compounds, 0.12% hits. Polyunsaturated fatty acid lipoxygenase ALOX12 (Homo sapiens), P18054; active = well fitted inhibition curve with a large enough effect; inconclusive = small, poorly fitted or top-dose-only effect; also: potency is read from the fitted curve at half-maximal effect; nearly all actives have a fitted effect of over 55% in size
Target sequence (P18054 whole entry, looked up): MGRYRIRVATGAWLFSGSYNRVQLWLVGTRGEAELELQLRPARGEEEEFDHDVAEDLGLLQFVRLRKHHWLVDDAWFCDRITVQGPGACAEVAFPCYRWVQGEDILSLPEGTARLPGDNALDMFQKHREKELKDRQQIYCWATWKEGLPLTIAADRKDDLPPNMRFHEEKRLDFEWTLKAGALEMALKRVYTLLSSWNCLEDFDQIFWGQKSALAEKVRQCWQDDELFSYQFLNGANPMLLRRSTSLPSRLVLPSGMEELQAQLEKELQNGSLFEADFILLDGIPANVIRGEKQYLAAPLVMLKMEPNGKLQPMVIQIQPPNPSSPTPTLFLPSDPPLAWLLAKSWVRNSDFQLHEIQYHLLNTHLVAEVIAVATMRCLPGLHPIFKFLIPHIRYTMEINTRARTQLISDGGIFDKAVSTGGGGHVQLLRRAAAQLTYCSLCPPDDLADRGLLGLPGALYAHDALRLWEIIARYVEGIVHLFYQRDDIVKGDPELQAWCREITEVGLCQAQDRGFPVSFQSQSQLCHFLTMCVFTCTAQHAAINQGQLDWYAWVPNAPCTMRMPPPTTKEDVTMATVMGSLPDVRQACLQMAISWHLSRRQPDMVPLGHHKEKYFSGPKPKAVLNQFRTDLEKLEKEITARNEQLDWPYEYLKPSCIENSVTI
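Lipoxygenase turnover measured by absorbance at 573 and 405 nm after Fe-XO development. Human 12hLO 150 nM, arachidonate 40 uM, pH 7.0 Hepes buffer with detergent; 15 min compound preincubation, 30 min reaction.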
LMNA splice mod = qHTS Assay for Modulators of Lamin A Splicing | HeLa LMNA splicing GFP/RFP minigene ratio, 48 h | Potency, µM (series often up to 46.1 µM), for inactives: at the top dose ratio change, negative = inhibition, most hits filed as inhibitors | 200,000 compounds, 0.01% hits; active = well fitted inhibition curve with a large enough effect in the signal ratio, with a control signal flat, not every such curve was filed as active; inconclusive = small, poorly fitted or top-dose-only effect, or effect the other way, or a change in a side signal; the % refers to the signal ratio; also: potency is read from the fitted curve at half-maximal effect
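S3 HeLa stable clones carrying a lamin A-EGFP splicing minigene plus DsRed2 were seeded at 600 cells/well in Opti-MEM with 2% FBS, pin-dosed and incubated 48 h at 37°C. Acumen cytometry (488 nm) gave the GFP/RFP total-intensity ratio.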
PNC assembly inh = High Content Assay for Compounds that inhibit the Assembly of the Perinucleolar Compartment; PC3M PTB-GFP, PNC prevalence imaging, 16 h; stronger effect = lower value; activity change (PNC), negative = inhibition, % at 10 µM; 140,000 compounds, 3.1% hits; AID 2417, 2010;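 active = readout at or below -70, meaning at least 70% loss of cells showing the perinucleolar compartment, a nuclear body marking cancer cells; inconclusive = readout between -30 and a set limit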;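 also: plate controls were DMSO wells for no effect and camptothecin positive control wells for full effect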
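PC3M cells stably expressing PTB-GFP, 750–1000 cells/well, treated 16 h at 37 °C with compound (23 nl of library stock), in duplicate. After paraformaldehyde fixation and Hoechst stain, imaged at 20x; PNC prevalence scored by image analysis.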
ALDH1A1 inh = qHTS Assay for Inhibitors of Aldehyde Dehydrogenase 1 (ALDH1A1); Purified ALDH1A1, NADH fluorescence, propionaldehyde substrate; Potency, µM (titrated, usually from 75.3 µM), inactives show top-dose activity, negative = inhibition, usual class: inhibitors; AID 1030, 2008; Aldehyde dehydrogenase 1A1 (Homo sapiens), P00352; 220,000 compounds, 7.3% hits;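 also: potency is read from the fitted curve at half-maximal effect; plate controls were no enzyme wells and a reference inhibitor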
Starred values were filed as active, the others as inactive; ! = a repeat was not active; [ ] = remark or other dose. Unless noted, calls follow the shape of the dose curve; as a rule, active = well fitted inhibition curve with a large enough effect (not every such curve was filed as active); inconclusive = small, poorly fitted or top-dose-only effect, or another doubt; inactive = no such curve, though single readings can be large or run the other way. Unless noted, % is scaled to controls: 0 for no effect and ±100 for the full control effect.

Results for CC/C=C\C/C=C\C/C=C\CCCCCCCCCCCC(=O)O ?
HPGD inh: -18%; ALOX12 inhib: -5%; ALDH1A1 inh: 22µM*!

Results for CNS(=O)(=O)c1ccc(N=Cc2c(C)[nH]n(-c3ccc(C)cc3C)c2=O)cc1 ?
LMNA splice mod: inconclusive; ALDH1A1 inh: 4%

How did NC(=O)CCc1c[nH]c2ccccc12 do in these assays?
HPGD inh: -13%; ALOX12 inhib: 3%; LMNA splice mod: 3%; PNC assembly inh: 30; ALDH1A1 inh: -9%

How did COc1cc(OC)c(CNC2CCCCCC2)cc1Br do in these assays?
ALDH1A1 inh: 7.9µM*

How did Cc1cccc(C)c1NC(=O)CCCSc1nnc(-c2ccco2)o1 do in these assays?
HPGD inh: -6%; ALOX12 inhib: -8%; LMNA splice mod: inconclusive; PNC assembly inh: 33; ALDH1A1 inh: 5%

What do the screens show for `Cc1cc(C)c(-c2csc(NC(=O)c3n[nH]c(=O)c4ccccc34)n2)c(C)c1`?
HPGD inh: -6%; ALOX12 inhib: -2%; LMNA splice mod: inconclusive; PNC assembly inh: -89*; ALDH1A1 inh: 10%

What do the screens show for `CCn1c(N)c(C(=O)Nc2ccccc2C(=O)OC)sc1=S`?
HPGD inh: 25µM*; ALOX12 inhib: -16%; LMNA splice mod: 6%; PNC assembly inh: -11; ALDH1A1 inh: 28µM*

How did CCOC(=O)CNC(=O)c1ccc(OCC(F)(F)F)cc1 do in these assays?
LMNA splice mod: 15%[9.22 µM]; ALDH1A1 inh: 11%

What do the screens show for `Cc1ccc(C)n1-c1c(C(=O)NCCCN2CCN(c3ccc(F)cc3)CC2)sc2ncccc12`?
LMNA splice mod: -7%[46 µM]

What do the screens show for `CCOc1cc(-c2nc(-c3ccccc3)c(-c3cc([N+](=O)[O-])ccc3C)[nH]2)ccc1O`?
HPGD inh: -2%; ALOX12 inhib: -21%; LMNA splice mod: inconclusive; PNC assembly inh: -2; ALDH1A1 inh: 6.3µM*

What do the screens show for `COC(=O)N1C(C)=Cc2ccccc2C1CC(C)=O` (configuration not stated)?
HPGD inh: -2%; ALOX12 inhib: 0%[11.4 µM]; LMNA splice mod: -3%[9.22 µM]; ALDH1A1 inh: 0%

Results for CCCCc1nc2c(c3c1C[C@H](C)OC3)CN(C(=O)Cc1cccs1)CC2 ?
HPGD inh: -7%; ALOX12 inhib: 0%[11.4 µM]; LMNA splice mod: -8%[9.22 µM]; ALDH1A1 inh: 3%[13.5 µM]

Results for Cc1cccn2c(=O)c(/C=C(\C#N)C(=O)NC3CCS(=O)(=O)C3)c(N3CCC(C(N)=O)CC3)nc12 (configuration not stated) ?
HPGD inh: inconclusive; ALOX12 inhib: 0%; LMNA splice mod: -10%; PNC assembly inh: -25; ALDH1A1 inh: 5%

What do the screens show for `O=C(Nc1ccccc1)Nc1cc(S(=O)(=O)N2CCOCC2)ccc1N1CCCC1`?
HPGD inh: 14µM*; ALOX12 inhib: 4%; LMNA splice mod: -8%; PNC assembly inh: 6; ALDH1A1 inh: inconclusive

What do the screens show for `Cc1ccc(NC(=O)c2ccccc2N(C)S(=O)(=O)c2ccccc2)c(C)c1`?
HPGD inh: 0%; ALOX12 inhib: -2%; LMNA splice mod: 3%; PNC assembly inh: -25; ALDH1A1 inh: 11%

What do the screens show for `Cc1ccc(CN(C(=O)COc2ccc(Br)cc2)c2ccccn2)o1`?
LMNA splice mod: 10%[46 µM]

How did COc1ccccc1NC(=O)NS(=O)(=O)c1ccc(C)cc1 do in these assays?
HPGD inh: 4%; ALOX12 inhib: -4%; LMNA splice mod: -8%; PNC assembly inh: -110*; ALDH1A1 inh: 5%

What do the screens show for `CCOC(=O)C(Cc1ccc(OC)c([N+](=O)[O-])c1)NC(=O)CCC(=O)Nc1ccc(OC)cc1` (configuration not stated)?
LMNA splice mod: 13%[46 µM]; ALDH1A1 inh: 4.5µM*

What do the screens show for `Cc1ccc(-c2nn(CC(=O)NC3CCCC3)c3c2cnc2ccc(F)cc23)cc1C`?
LMNA splice mod: 10%[46 µM]

What do the screens show for `CN(C)c1ccc(CNC(=O)CCCN2C(=O)CCn3nc(-c4cn(C)c5ccccc45)cc32)cc1`?
LMNA splice mod: 17%[46 µM]

Results for O=c1c2oc3ccccc3c2[nH]c(=S)n1-c1ccccc1 ?
HPGD inh: -15%; ALOX12 inhib: -5%; LMNA splice mod: -12%; PNC assembly inh: 2; ALDH1A1 inh: 7.9µM*

What do the screens show for `CC(OC(=O)c1ccc(Cl)c(S(=O)(=O)N2CCc3ccccc32)c1)C(=O)Nc1ncc(Cl)cc1Cl` (configuration not stated)?
HPGD inh: -15%; ALOX12 inhib: 4%; LMNA splice mod: 1%; PNC assembly inh: inconclusive; ALDH1A1 inh: 25µM*

How did Cc1ccc(NC(=O)/C(Cl)=C\c2ccccc2)cc1 do in these assays?
HPGD inh: -22%; ALOX12 inhib: -10%; LMNA splice mod: inconclusive; PNC assembly inh: -30; ALDH1A1 inh: 4µM*

Results for CCC(CO)Nc1ccc(-c2nn(C)c(=O)c3ccccc23)cc1[N+](=O)[O-] (configuration not stated) ?
ALDH1A1 inh: 1.4µM*

Results for O=C(Nc1ccc(F)cc1F)c1cc(CN2CCOCC2)on1 ?
LMNA splice mod: 5%[46 µM]

Results for O=C(O)c1cc2c(s1)CCCC2 ?
HPGD inh: -12%; ALOX12 inhib: 7%; LMNA splice mod: -9%; PNC assembly inh: 4; ALDH1A1 inh: 19%

How did Cc1ccc(-c2nc(-c3ccccc3)no2)c(Cl)c1 do in these assays?
HPGD inh: 40µM*; ALOX12 inhib: 1%; LMNA splice mod: 3%; PNC assembly inh: 19; ALDH1A1 inh: 8%

Results for CC(=O)/C(N=Nc1c(C)n(C)n(-c2ccccc2)c1=O)=C(\C)O ?
LMNA splice mod: 14%[46 µM]; ALDH1A1 inh: 4%
